Assay results reported in PubChem BioAssay AID1494158 (National Center for Advancing Translational Sciences (NCATS), 2020).
Results filed as inconclusive are left out. The source made the active and inactive calls. The call rests on the fitted dose curve.

Experiment: VSV-G qHTS counterscreen for inhibitors of SARS-S pseudo-typed particle cell entry

SMILES	Potency
COc1cc([C@@H]2c3cc4c(cc3C(O[C@@H]3O[C@@H]5CO[C@@H](c6cccs6)OC5[C@H](O)[C@H]3O)C3COC(=O)[C@@H]32)OCO4)cc(OC)c1O (stereo not given in full)	0.857 µM (active)
CC[C@@]1(O)C(=O)OCc2c1cc1n(c2=O)Cc2c-1nc1ccccc1c2/C=N/OC(C)(C)C	0.0764 µM (active)
COc1cccc2c1C(=O)c1c(O)c3c(c(O)c1C2=O)C[C@@](O)(C(C)=O)C[C@@H]3O[C@H]1C[C@H](N)[C@H](O)[C@H](C)O1	1.92 µM (active)
C[C@]12CC[C@H](O)C[C@H]1CCC1C2CC[C@]2(C)[C@@H](c3ccc(=O)oc3)C[C@H]3O[C@]132 (stereo not given in full)	9.61 µM (active)
CC(C)OC(=O)OCOP(=O)(CO[C@H](C)Cn1cnc2c(N)ncnc21)OCOC(=O)OC(C)C	0.0961 µM (active)
CC(CN(C)C)CN1c2ccccc2CCc2ccccc21 (stereo not given)	inactive
COc1ccc2cc3[n+](cc2c1OC)CCc1cc2c(cc1-3)OCO2	17.1 µM (active)
CCCCCCCCCCCCCC[n+]1ccc(C)cc1	1.92 µM (active)
CC(C)C(=O)Oc1ccc(CO)cc1[C@H](CCN(C(C)C)C(C)C)c1ccccc1	27.1 µM (active)
CC[C@@H]([C@H](C)O)n1ncn(-c2ccc(N3CCN(c4ccc(OC[C@@H]5CO[C@@](Cn6cncn6)(c6ccc(F)cc6F)C5)cc4)CC3)cc2)c1=O	6.81 µM (active)
N=C(N)c1ccc(OCCCCCOc2ccc(C(=N)N)cc2)cc1	21.5 µM (active)
Cc1cn([C@H]2C[C@H](N=[N+]=[N-])[C@@H](CO)O2)c(=O)[nH]c1=O	3.41 µM (active)
CC(C)OC(=O)[C@H](C)N[P@](=O)(CO[C@H](C)Cn1cnc2c(N)ncnc21)Oc1ccccc1	0.242 µM (active)
O=C(Nc1ccc(Cl)cc1)Nc1ccc(Cl)c(C(F)(F)F)c1	9.61 µM (active)
CCn1cc(C(=O)O)c(=O)c2cc(F)c(N3CCNC(C)C3)c(F)c21 (stereo not given)	inactive
CC(C)(C)c1ccc(C(=O)CCCN2CCC(OC(c3ccccc3)c3ccccc3)CC2)cc1	27.1 µM (active)
CN(C)CCOC(c1ccccc1)c1ccc(Br)cc1 (stereo not given)	inactive
CN1CC[C@H](CN2c3ccccc3Sc3ccccc32)C1	inactive

SMILES	Potency
O=c1ccc2ccccc2o1	inactive
CC(=O)N1CCN(c2ccc(OC[C@H]3CO[C@](Cn4ccnc4)(c4ccc(Cl)cc4Cl)O3)cc2)CC1	19.2 µM (active)
Cc1nnc2n1-c1sc(CCc3ccc(CC(C)C)cc3)cc1C(c1ccccc1Cl)=NC2C (stereo not given)	27.1 µM (active)
N/C(=N\N=C\c1ccc(Cl)cc1)N/N=C/c1ccc(Cl)cc1	24.1 µM (active)
O=c1c(C2CC(c3ccc(-c4ccc(Br)cc4)cc3)Cc3ccccc32)c(O)sc2ccccc12 (stereo not given)	15.2 µM (active)
C/C=C(/C)C(=O)O[C@H]1C(C)=CC23C(=O)C(C=C(CO)[C@@H](O)[C@]12O)[C@H]1[C@@H](C[C@H]3C)C1(C)C (stereo not given in full)	0.215 µM (active)
COc1cccc2c1C(=O)c1c(O)c3c(c(O)c1C2=O)C[C@@](O)(C(=O)CO)CC3OC1CC(N2CCOC(OC)C2)C(O)C(C)O1 (stereo not given in full)	0.108 µM (active)
CC(=O)[C@]1(O)Cc2c(O)c3c(c(O)c2[C@@H](O[C@H]2C[C@H](N)[C@H](O)[C@H](C)O2)C1)C(=O)c1ccccc1C3=O	4.82 µM (active)
CC(=O)Oc1ccccc1C(=O)Nc1ncc([N+](=O)[O-])s1	6.81 µM (active)
CCCN1C[C@H](C)[C@@H](O)[C@](C)(O)[C@@H](CC)OC(=O)[C@H](C)[C@@H](O[C@H]2C[C@@](C)(OC)[C@@H](O)[C@H](C)O2)C(C)[C@@H](O[C@@H]2O[C@H](C)C[C@H](N(C)C)[C@H]2O)[C@](C)(O)C[C@H]1C (stereo not given in full)	inactive
CC(C)C[C@H](NC(=O)[C@H](CCc1ccccc1)NC(=O)CN1CCOCC1)C(=O)N[C@@H](Cc1ccccc1)C(=O)N[C@@H](CC(C)C)C(=O)[C@@]1(C)CO1	0.764 µM (active)
C=CC1(C)CC(=O)C2(O)C(C)(O1)C(OC(C)=O)C(OC(=O)CCN(C)C)C1C(C)(C)CCC(O)C12C (stereo not given)	inactive
COc1cc(NS(C)(=O)=O)ccc1Nc1c2ccccc2nc2ccccc12	0.764 µM (active)
COc1cc2nccc(Oc3ccc(NC(=O)NC4CC4)c(Cl)c3)c2cc1C(N)=O	17.1 µM (active)
CCC(C)(C)C(=O)O[C@H]1C[C@@H](C)C=C2C=C[C@H](C)[C@H](CC[C@@H]3C[C@@H](O)CC(=O)O3)[C@H]21	1.21 µM (active)
Nc1nc(Cl)nc2c1ncn2C1CC(O)C(CO)O1 (stereo not given)	5.41 µM (active)
Oc1c(Cl)cc(Cl)c(Cl)c1Cc1c(O)c(Cl)cc(Cl)c1Cl	2.71 µM (active)
